The supplement of paper PMC10849652
About 7,900 targets were measured; listed, in parts, are those with a hit and a random draw of the rest. About 0.6% of all pairs of compound and target were hits. Unmarked numbers belong to inactive results.

compound: CNCc1ccc(-c2[nH]c3cc(F)cc4c3c2CCNC4=O)cc1 [rucaparib]; assay: log2 fold change, soluble protein after heating vs DMSO (PISA); higher = thermal stabilisation; K562 cells, 10 uM, 30 min; active = over 0.2 and 3.5 SD of the protein, either way, in both replicates (recomputed)
Outline: (§1)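 Soluble protein was defined as the supernatant after 21,000xg for 90 min. It came from K562 cells at 2×10^6 cells/mL given 10 μM compound for 30 min, heated in aliquots for 3 min across 48°C-58°C, pooled, and extracted in PBS with 0.5% NP-40 at 4°C, and was quantified by TMTpro 16plex LC-MS/MS with equalised channel sums. Thermal stability against control samples, from duplicates, is reported as log2 fold change.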

UniProt Q658P3, sequence (Q658P3 whole entry, looked up): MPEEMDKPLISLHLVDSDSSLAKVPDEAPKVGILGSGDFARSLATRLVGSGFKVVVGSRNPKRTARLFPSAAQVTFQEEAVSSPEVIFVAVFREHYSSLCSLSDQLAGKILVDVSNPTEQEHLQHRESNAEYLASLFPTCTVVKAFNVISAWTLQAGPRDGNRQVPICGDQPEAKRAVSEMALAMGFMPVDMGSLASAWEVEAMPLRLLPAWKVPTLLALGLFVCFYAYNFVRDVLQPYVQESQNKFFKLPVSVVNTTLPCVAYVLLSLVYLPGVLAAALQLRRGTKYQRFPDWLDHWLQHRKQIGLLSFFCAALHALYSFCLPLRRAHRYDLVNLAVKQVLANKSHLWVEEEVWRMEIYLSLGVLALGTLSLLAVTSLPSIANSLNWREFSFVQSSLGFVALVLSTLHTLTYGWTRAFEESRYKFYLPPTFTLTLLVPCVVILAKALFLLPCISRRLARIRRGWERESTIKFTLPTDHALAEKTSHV
UniProt Q8WVK2, sequence (Q8WVK2 whole entry, looked up): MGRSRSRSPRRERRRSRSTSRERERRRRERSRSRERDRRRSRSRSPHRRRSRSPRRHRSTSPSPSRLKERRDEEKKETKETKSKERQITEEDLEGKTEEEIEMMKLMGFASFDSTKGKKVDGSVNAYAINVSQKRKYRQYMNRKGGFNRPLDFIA
UniProt Q08170, sequence (Q08170 whole entry, looked up): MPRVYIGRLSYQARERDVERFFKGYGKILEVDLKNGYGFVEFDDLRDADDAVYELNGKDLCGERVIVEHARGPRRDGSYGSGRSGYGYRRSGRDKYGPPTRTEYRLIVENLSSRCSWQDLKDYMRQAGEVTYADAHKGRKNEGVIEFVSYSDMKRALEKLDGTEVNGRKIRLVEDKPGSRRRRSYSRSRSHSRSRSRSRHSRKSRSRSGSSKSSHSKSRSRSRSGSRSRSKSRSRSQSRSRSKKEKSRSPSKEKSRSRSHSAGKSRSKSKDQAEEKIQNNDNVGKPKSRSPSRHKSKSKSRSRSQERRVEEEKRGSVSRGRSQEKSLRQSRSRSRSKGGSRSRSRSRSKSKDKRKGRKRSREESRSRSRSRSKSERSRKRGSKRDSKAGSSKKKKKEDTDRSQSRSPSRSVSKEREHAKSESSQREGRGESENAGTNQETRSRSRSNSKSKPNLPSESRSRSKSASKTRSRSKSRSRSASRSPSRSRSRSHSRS
UniProt Q99805, sequence (Q99805 whole entry, looked up): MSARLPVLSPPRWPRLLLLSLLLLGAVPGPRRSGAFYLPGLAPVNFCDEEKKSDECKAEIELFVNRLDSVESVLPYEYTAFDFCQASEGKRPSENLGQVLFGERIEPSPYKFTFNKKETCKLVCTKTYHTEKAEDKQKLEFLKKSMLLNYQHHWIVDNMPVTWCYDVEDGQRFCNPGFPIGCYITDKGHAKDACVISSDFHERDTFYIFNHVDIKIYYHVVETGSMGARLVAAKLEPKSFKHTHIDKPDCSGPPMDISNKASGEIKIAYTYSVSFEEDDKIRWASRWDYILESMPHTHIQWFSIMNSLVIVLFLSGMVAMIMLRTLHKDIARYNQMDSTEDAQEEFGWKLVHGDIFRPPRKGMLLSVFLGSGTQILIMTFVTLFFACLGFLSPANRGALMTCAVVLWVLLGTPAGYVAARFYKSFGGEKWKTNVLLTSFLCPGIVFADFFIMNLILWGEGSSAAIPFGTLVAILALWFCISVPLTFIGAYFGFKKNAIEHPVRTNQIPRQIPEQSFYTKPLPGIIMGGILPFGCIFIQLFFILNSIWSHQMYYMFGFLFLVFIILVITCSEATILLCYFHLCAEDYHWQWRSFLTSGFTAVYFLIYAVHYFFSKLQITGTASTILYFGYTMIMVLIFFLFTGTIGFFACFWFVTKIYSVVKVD
UniProt Q9NZD8, sequence (Q9NZD8 whole entry, looked up): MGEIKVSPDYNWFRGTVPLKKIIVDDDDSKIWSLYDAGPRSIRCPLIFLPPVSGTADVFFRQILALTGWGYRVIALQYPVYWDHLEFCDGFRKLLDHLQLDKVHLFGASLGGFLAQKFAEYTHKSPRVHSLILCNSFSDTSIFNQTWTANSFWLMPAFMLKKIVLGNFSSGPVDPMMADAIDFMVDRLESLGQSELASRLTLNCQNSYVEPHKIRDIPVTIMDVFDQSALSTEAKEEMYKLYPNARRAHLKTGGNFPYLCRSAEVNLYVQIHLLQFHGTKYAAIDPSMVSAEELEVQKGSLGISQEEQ
UniProt Q9UNH7, sequence (Q9UNH7 whole entry, looked up): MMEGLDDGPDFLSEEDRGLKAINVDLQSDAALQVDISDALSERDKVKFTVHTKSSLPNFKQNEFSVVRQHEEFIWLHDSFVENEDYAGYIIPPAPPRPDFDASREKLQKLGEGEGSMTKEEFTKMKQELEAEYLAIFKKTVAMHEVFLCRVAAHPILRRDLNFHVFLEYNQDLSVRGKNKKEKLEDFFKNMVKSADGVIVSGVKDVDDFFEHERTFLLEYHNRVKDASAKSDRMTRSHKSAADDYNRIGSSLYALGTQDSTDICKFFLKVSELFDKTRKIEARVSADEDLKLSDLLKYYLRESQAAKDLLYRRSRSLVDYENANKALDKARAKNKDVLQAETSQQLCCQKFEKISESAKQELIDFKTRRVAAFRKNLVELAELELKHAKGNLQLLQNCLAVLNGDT
UniProt O43615, sequence (O43615 whole entry, looked up): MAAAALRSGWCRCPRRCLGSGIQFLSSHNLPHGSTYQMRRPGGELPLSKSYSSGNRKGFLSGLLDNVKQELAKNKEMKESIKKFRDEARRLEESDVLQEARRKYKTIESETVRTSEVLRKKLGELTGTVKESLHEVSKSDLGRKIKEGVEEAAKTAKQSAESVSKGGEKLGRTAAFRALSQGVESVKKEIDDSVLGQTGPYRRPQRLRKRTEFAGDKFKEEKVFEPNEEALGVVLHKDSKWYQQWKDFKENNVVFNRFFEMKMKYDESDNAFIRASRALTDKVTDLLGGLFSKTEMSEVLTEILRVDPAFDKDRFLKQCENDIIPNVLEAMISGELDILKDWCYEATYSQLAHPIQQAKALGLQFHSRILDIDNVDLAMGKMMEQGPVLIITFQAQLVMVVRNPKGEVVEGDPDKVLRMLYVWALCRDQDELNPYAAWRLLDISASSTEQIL
UniProt Q9NUY8, sequence (Q9NUY8 whole entry, looked up): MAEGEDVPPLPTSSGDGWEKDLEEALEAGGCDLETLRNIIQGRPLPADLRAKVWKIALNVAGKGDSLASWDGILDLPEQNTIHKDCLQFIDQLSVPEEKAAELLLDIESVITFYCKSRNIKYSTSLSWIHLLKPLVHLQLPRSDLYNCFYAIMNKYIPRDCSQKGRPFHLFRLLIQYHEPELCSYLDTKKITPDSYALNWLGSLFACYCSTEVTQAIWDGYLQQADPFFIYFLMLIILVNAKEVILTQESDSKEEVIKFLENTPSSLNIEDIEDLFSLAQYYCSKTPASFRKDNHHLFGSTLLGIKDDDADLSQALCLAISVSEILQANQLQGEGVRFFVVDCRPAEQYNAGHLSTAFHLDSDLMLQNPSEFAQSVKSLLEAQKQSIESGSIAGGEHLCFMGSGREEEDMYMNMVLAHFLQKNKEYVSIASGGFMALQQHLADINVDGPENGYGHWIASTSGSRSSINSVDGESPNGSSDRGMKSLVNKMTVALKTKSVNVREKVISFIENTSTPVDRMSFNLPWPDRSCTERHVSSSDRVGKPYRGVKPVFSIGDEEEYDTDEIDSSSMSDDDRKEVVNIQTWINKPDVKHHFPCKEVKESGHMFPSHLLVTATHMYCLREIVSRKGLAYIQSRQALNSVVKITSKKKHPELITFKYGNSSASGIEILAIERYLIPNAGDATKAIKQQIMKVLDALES
UniProt Q9UDY2, sequence (Q9UDY2 whole entry, looked up): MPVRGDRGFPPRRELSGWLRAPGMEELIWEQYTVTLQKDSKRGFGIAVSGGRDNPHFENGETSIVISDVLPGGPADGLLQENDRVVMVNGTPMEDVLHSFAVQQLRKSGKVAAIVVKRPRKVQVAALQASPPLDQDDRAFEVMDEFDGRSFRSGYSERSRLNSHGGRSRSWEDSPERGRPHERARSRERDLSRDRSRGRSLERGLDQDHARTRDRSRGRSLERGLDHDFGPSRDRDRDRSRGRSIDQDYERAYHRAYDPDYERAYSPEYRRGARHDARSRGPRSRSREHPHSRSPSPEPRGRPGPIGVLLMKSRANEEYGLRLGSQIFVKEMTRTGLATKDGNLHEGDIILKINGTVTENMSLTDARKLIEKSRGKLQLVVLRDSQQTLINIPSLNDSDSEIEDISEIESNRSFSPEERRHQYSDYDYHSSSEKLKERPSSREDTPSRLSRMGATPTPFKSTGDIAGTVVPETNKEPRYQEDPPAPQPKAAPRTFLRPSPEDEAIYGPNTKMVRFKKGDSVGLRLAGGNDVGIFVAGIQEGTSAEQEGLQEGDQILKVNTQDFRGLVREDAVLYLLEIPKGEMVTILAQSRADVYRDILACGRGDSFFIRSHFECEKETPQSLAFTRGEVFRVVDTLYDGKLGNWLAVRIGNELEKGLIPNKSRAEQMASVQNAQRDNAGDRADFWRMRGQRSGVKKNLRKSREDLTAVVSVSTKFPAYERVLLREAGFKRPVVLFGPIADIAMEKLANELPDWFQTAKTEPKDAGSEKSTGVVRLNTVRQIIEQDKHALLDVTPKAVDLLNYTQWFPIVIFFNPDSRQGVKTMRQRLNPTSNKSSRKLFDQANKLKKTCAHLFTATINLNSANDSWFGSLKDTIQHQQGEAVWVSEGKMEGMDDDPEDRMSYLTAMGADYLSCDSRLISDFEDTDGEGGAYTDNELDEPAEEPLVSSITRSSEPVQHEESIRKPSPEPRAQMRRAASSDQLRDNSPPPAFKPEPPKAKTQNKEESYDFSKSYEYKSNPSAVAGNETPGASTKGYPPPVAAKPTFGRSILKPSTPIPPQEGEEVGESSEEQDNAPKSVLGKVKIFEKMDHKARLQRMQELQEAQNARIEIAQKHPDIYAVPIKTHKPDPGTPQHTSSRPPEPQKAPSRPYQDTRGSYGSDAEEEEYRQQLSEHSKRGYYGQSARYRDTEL
UniProt P63165, sequence (P63165 whole entry, looked up): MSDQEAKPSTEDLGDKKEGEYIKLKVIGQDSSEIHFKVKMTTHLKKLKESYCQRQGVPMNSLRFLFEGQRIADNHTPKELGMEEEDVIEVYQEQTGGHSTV

| Target | log2 fold change |
| --- | --- |
| SRSF4 (UniProt Q08170) | 0.165 |
| SNRNP27 (UniProt Q8WVK2) | 0.049 |
| TJP2 isoform 7 (UniProt Q9UDY2) | 0.051 |
| STEAP3 isoform 2 (UniProt Q658P3) | 0.055 |
| SP100 isoform 4 (UniProt P23497) | -0.065 |
| SPG21 (UniProt Q9NZD8) | 0.089 |
| TIMM44 (UniProt O43615) | -0.12 |
| TBC1D23 (UniProt Q9NUY8) | -0.038 |
| SPAG9 (UniProt O60271) | 0.049 |
| SNRPB2 (UniProt P08579) | 0.058 |
| SNX6 (UniProt Q9UNH7) | -0.016 |
| STK25 (UniProt O00506) | 0.011 |
| TJP1 (UniProt Q07157) | 0.018 |
| STK11IP (UniProt Q8N1F8) | 0.1 |
| SUMO1 (UniProt P63165) | 0.056 |
| TM9SF2 (UniProt Q99805) | 0.015 |

compound: CNc1nc(-c2ccc3c(N)n[nH]c3c2)cc(N2C[C@@H](C(=O)NC3CCCCC3)CC[C@H]2C)n1; assay: as above
Outline: as §1

| Target | log2 fold change |
| --- | --- |
| TERF2IP (UniProt Q9NYB0) | -0.016 |
| TGFBR1 isoform 2 (UniProt P36897) | 0.041 |
| SLC25A39 (UniProt Q9BZJ4) | 0.015 |
| SLC27A2 (UniProt O14975) | 0.333 (active) |
| STAT5B (UniProt P51692) | 0.138 |
| TBC1D15 isoform 3 (UniProt Q8TC07) | -0.012 |
| TELO2 (UniProt Q9Y4R8) | 0.145 |
| SQSTM1 (UniProt Q13501) | -0.048 |
| TBC1D5 isoform 2 (UniProt Q92609) | -0.159 |
| SRI (UniProt P30626) | -0.021 |
| STAT3 (UniProt P40763) | -0.017 |
| SRPRA (UniProt P08240) | 0.06 |
| TAOK1 (UniProt Q7L7X3) | 0.053 |
| STK26 (UniProt Q9P289) | -0.001 |
| STK4 (UniProt Q13043) | 0.012 |
| STXBP2 isoform 3 (UniProt Q15833) | 0.142 |
| SRPRB (UniProt Q9Y5M8) | 0.032 |
| TIMM29 (UniProt Q9BSF4) | 0.002 |
| SPG11 (UniProt Q96JI7) | 0.119 |

| Target | log2 fold change |
| --- | --- |
| SLC25A36 (UniProt Q96CQ1) | 0.016 |
| SLC25A42 (UniProt Q86VD7) | 0.035 |
| TAMM41 isoform 3 (UniProt Q96BW9) | -0.006 |
| SRSF4 (UniProt Q08170) | 0.013 |
| SNRNP27 (UniProt Q8WVK2) | -0.09 |
| TJP2 isoform 7 (UniProt Q9UDY2) | 0.054 |
| STEAP3 isoform 2 (UniProt Q658P3) | -0.024 |
| SP100 isoform 4 (UniProt P23497) | -0.092 |
| SPG21 (UniProt Q9NZD8) | 0.211 |
| TIMM44 (UniProt O43615) | -0.057 |
| TBC1D23 (UniProt Q9NUY8) | -0.074 |
| SPAG9 (UniProt O60271) | 0.034 |
| SNRPB2 (UniProt P08579) | -0.041 |
| SNX6 (UniProt Q9UNH7) | 0.041 |
| STK25 (UniProt O00506) | -0.012 |
| TJP1 (UniProt Q07157) | 0.003 |
| STK11IP (UniProt Q8N1F8) | -0.039 |
| SUMO1 (UniProt P63165) | -0.09 |
| TM9SF2 (UniProt Q99805) | -0.031 |
